# In all, about 33,000 sequences were measured (“E-score (-0.5 to 0.5)”: median about -0.012, highest 2% from about 0.29 on). For the sample, the highest values were picked, then their nearest neighbours and some sequences at random.
# Target: T1, Ybr033w (UniProt P38073)
# T1 sequence: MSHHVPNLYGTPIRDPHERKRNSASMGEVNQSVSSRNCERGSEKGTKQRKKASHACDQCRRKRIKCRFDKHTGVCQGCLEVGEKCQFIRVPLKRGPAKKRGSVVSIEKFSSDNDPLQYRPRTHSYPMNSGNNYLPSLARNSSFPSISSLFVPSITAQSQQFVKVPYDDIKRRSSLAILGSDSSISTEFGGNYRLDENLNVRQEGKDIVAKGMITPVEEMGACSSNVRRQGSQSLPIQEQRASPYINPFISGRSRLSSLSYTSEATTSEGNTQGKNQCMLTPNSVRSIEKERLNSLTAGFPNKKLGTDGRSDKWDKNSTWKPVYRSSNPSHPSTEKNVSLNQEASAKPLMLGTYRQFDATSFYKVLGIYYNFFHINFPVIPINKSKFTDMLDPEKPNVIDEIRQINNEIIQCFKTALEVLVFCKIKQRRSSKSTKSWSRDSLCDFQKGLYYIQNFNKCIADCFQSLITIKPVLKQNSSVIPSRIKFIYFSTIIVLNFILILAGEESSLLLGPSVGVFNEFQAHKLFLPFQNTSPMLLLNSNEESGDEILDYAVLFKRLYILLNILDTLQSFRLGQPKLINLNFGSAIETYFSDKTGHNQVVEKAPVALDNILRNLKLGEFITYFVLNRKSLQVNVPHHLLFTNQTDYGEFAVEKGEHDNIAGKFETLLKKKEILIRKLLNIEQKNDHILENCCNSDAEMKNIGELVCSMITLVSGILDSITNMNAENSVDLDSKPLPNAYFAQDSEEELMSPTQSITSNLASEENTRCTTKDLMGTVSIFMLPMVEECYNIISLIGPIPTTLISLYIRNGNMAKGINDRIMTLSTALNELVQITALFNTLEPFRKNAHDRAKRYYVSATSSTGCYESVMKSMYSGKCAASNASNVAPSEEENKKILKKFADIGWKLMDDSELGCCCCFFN
# Test: PBM E-score (8-mer binding enrichment) (E-score (-0.5 to 0.5)); higher = stronger / more preferred TF binding
# Conditions: protein concentration: 200 nM; construct: GST-full length
# Procedure: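 Universal 'all 10-mer' protein binding microarrays (Agilent AMADID 015681) probed with GST-tagged S. cerevisiae TFs (full-length or DBD) made by in vitro transcription/translation (PURExpress), about 100-200 nM. Bound TF was detected with fluorescent anti-GST. Each ungapped 8-mer (which stands for itself and its reverse complement) is scored by the PBM enrichment score (E-score), a modified Wilcoxon-Mann-Whitney statistic from -0.5 to +0.5, computed with the Universal PBM Analysis Suite. Scale: above 0.35 generally sequence-specific binding.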
row,Sequence,PBM E-score
1,ATTATTCG,0.328
2,AACTTGGT,0.168
3,GGGAAATA,0.137
4,AAAAAAAC,0.24
5,CGTAGTCA,-0.186
6,ACATTAAA,0.225
7,ATAATCAA,0.229
8,ATTGAATA,0.305
9,TCCTTTAA,0.132
10,AAGTTTAT,0.333
11,CAATATAG,0.115
12,GGAATTAC,0.291
13,ATAATTAA,0.414
14,CCGGATCC,-0.129
15,CTACATAA,0.0125
16,ACCCAGGC,-0.0962
17,CTAATATA,0.297
18,AGATTTCC,0.135
19,ATATTTCG,0.269
20,CTTTTCCA,-0.0875
21,AGGGATTA,0.187
22,GTATGATA,0.234
23,TCACTAGA,0.12
24,ATAAATCC,0.324
25,ATATATCA,0.0628

row,Sequence,PBM E-score
1,AACTATAT,0.335
2,CAAATTAA,0.212
3,AAATATTA,0.211
4,CCGGGTCG,-0.279
5,AGGAACAG,-0.0964
6,CAAATATG,0.0991
7,AAATAGTC,0.0679
8,AATTATTG,0.274
9,TCCTCGAA,0.126
10,ATGGAAAA,0.32
11,CGATTAAC,0.103
12,GCGCGCGC,0.334
13,TATTGGCA,0.0828
14,AAGATTAC,0.101
15,ATAATATA,0.321
16,AGGTGTAC,0.0056
17,GGTTAAGA,0.0725
18,TATTTTAA,0.26
19,AAATTACG,0.111
20,CTTTATTA,0.191
21,GTTGGCGA,-0.0105
22,GCTTGAAA,0.0485
23,AAAATCTA,0.289
24,ACTATCAT,0.242
25,AAGGCCTC,-0.21

row,Sequence,PBM E-score
1,AAATTATC,0.418
2,AATCTAGT,0.214
3,GAGCTCAC,-0.27
4,ACACTGGG,-0.161
5,CTATGCGA,-0.0724
6,AGCAGGAA,0.0849
7,GTCTTGCA,0.0132
8,AAGTTAGA,0.235
9,GGGTAAGA,-0.154
10,TAGAAGAA,0.0772
11,ATGACGCA,-0.0224
12,AATAATGA,0.247
13,CAGGAAAA,0.387
14,CGGGGCAC,-0.319
15,ACATGTTG,0.244
16,TACAAGCA,0.189
17,ATATTGAA,0.189
18,CACCGTGG,-0.311
19,CTGTTCCA,0.0353
20,GCGGATAA,0.416
21,TACCGGAA,0.27
22,AGAATAAC,0.141
23,CAATTTTA,0.217
24,ATTGAGTA,0.29
25,ATTTACAA,0.31

row,Sequence,PBM E-score
1,ATATATAT,0.141
2,ACCTGAAC,-0.219
3,AGATGCAG,0.0243
4,AGGTAGAC,-0.212
5,ACTTACTC,0.0333
6,ACATCGGG,-0.0939
7,AGTTGTTG,0.123
8,AATACTCA,0.229
9,ACATCAGG,0.038
10,AGCGGCAT,0.0383
11,AAATTCTA,0.217
12,GACTTAAA,0.0498
13,CACAATTC,0.16
14,TAAAATCA,0.274
15,AGACAGGA,0.246
16,AGGACAAC,0.0906
17,TGGAACCA,0.0554
18,ACACACAT,0.117
19,AACTGAGA,0.0375
20,GAAGTGAA,0.155
21,ATAATCAT,0.292
22,AGCTGGCC,-0.179
23,GCATCGCC,-0.17
24,CCCAGTAC,-0.0948
25,ATGTGCTA,0.208

row,Sequence,PBM E-score
1,GTAAGTCA,0.0193
2,ATTATATA,0.297
3,GTTAAGTA,0.113
4,GCCATTTA,-0.0426
5,TCTGCGCA,0.0104
6,GATTGCAA,0.171
7,AAAGGAAT,0.0153
8,ATAATTCC,0.348
9,AAAAACCC,0.164
10,ATGGCAAG,-0.0226
11,ATTGAGTC,-0.0117
12,TGGGGAAA,0.0688
13,CAGAGTGC,-0.126
14,ATTATTCA,0.231
15,CATGTTCC,0.0191
16,GTAAACAA,0.298
17,AGGAATTA,0.223
18,AGATAGGA,0.00058
19,TCGACCGA,-0.0438
20,ACAACCAC,0.0628
21,AATAAAGA,0.267
22,ATTAAGTA,0.365
23,CAAAAATG,0.157
24,ATAAAGTA,0.306
25,TACAAACA,0.29

row,Sequence,PBM E-score
1,ACGATTTA,0.36
2,ACCAGCAT,0.0255
3,CATTGTTA,-0.015
4,CTATTTTA,0.252
5,AGATATAG,0.171
6,CTAGAGCC,-0.0992
7,ACTAACCC,0.0277
8,ATATTATG,0.315
9,ATAAATGC,0.0963
10,ACTGCCAT,0.00233
11,CTGGCTTC,-0.174
12,CCCCAAAC,-0.101
13,AAAATAGC,-0.0427
14,AAATTGTA,0.22
15,ATAGTGGA,0.0933
16,AGGATAAC,-0.109
17,ATATTATC,0.265
18,AAAATCAT,0.31
19,ACGAATAA,0.0842
20,GCGATACA,0.0586
21,ATCCATGA,-0.0662
22,GGACCGAA,0.061
23,TCCGGAAA,0.298
24,AGAATGGA,0.0873
25,AAAACTAA,0.328

row,Sequence,PBM E-score
1,AGAATTAC,0.181
2,GCTACGCC,-0.239
3,AGGTTGAG,-0.167
4,AGAATTCC,0.0767
5,GCTTAATA,0.0557
6,ACTACTAC,0.153
7,ACCTGCGG,-0.146
8,ACGAACAT,0.151
9,TGGAACAA,0.434
10,GCGATTTA,0.0771
11,TCGAACAA,0.138
12,AAATAAGA,0.16
13,AGTTATGA,0.0811
14,AGGTGAGC,-0.172
15,ATAATAAA,0.366
16,AAATTATT,0.417
17,CGTGGGCC,-0.155
18,CGAAGCTC,-0.147
19,GGAATTAA,0.349
20,ACTTACCA,0.0956
21,AAATATGT,0.252
22,TCACTGGA,0.00252
